Screening data as filed in PubChem.
KCNQ2 block – rat KCNQ2 potassium channel inhibitors, primary screen, cell-based, CHO-K1, FluxOR thallium flux, B-score; 20 min; hits give low values; B-score at 10 µM; actives 1.1% (n = 310,000); Potassium voltage-gated channel subfamily KQT member 2 (Rattus norvegicus), O88943;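 active = fluorescence ratio B-score at most minus 3 library SDs, with starting brightness B-score within 2 library SDs, cut at about -5.5 in these data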
KCNQ2 enhance – potentiators of rat KCNQ2 potassium channel. actives 0.54% (n = 310,000). CHO-K1 KCNQ2, FluxOR thallium flux fluorescence; hits give high values. AID 2239, 2010. B-score at 10 µM;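 active = fluorescence ratio B-score at least 3 SD of library B-scores, with initial fluorescence B-score within 3 of them, cut at about 5.3 in these data; same plate scores as AID 2156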;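 also: B-score of peak minus minimum over baseline fluorescence ratio after K+ and Tl+ stimulus; positive B-score means potentiation of KCNQ2 with more thallium influx and brighter signal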
Kir21 conf inh – mouse Kir2.1 channel blockers, retest, confirmation, cell-based, FluxOR thallium flux, duplicate; Kir2.1-expressing cells, FluxOR thallium flux fluorescence; hits give low values; actives 41% (n = 2,300); shares compounds with KCNQ2 enhance; Tl flux remaining, % of negative control (hits give low values), % at 10 µM;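 active = Primary-screen hit whose thallium flux fell at least 3 control SD below untreated wells in both duplicates, with normal baseline fluorescence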
Target sequence (P35561 whole entry, looked up): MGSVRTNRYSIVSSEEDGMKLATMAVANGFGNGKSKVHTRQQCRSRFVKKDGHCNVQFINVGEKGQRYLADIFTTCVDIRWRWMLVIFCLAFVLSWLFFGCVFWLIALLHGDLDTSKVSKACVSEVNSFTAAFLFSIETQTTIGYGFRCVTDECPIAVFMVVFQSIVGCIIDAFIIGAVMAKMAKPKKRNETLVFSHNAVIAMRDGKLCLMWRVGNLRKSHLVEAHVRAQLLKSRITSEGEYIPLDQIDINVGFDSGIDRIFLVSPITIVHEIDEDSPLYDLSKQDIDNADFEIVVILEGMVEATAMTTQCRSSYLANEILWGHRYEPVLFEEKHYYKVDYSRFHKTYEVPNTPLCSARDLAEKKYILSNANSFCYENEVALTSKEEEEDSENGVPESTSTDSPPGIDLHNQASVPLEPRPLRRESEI
HEK293 ctr – parental HEK293 activity in Kir2.1 inhibitor counter-screen; parental HEK293 cells, FluxOR thallium flux fluorescence; 0% = unstimulated blank wells; actives 19% (n = 2,300); shares compounds with KCNQ2 enhance; FluxOR signal as % of negative control (100 = no effect), % at 10 µM;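 active = dye signal at least 3 control SD above or below untreated wells in both duplicates, raw fluorescence within 3, either direction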;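 also: percent is based on the flux ratio of peak minus minimum fluorescence over baseline F0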
CHO-K1 Tl ctr – nonspecific thallium flux increase in parental CHO-K1, confirmation, counter-screen for KCNQ2 potentiator project, cell-based, FluxOR thallium flux, duplicate; actives 43% (n = 1,200); parental CHO-K1 cells, FluxOR thallium flux fluorescence; zero = vehicle mean+3SD, 100% = vehicle-minus-blank window; shares compounds with KCNQ2 enhance; activity increase over 3SD of controls, % at 10 µM;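 active = signal rise of at least 3 SD above the untreated control mean, in both duplicate wells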;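 also: counter screen of KCNQ2 potentiator hits so any rise reflects channel-independent effects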
KCNQ1 sel pot – human KCNQ1 channel potentiation off-target, confirmation, selectivity assay for KCNQ2 potentiator project, cell-based, CHO, FluxOR thallium flux. CHO KCNQ1 stable, FluxOR thallium flux fluorescence; beyond 3SD, as % of vehicle-control signal. shares compounds with KCNQ2 enhance. activation over 3SD threshold, % at 10 µM. actives 28% (n = 1,200). AID 2283, 2010;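 active = fluorescence ratio rise of at least 3 SD of vehicle wells above their mean, in both replicate wells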
KCNQ2 pot conf – rat KCNQ2 channel potentiators, confirmation, cell-based, CHO, FluxOR thallium flux, duplicate; shares compounds with KCNQ2 enhance; CHO-KCNQ2 cells, FluxOR thallium flux fluorescence; potentiation, less the hit threshold, % at 10 µM; actives 68% (n = 1,200);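 active = fluorescence ratio rising 3 SD or more over the vehicle control mean in both replicates, plus primary screen hit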;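 also: peak minus minimum thallium fluorescence divided by baseline after K/Tl stimulus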
Kir21 spec – mouse Kir2.1 channel activation off-target, confirmation, selectivity assay for KCNQ2 potentiator project, cell-based, HEK293, FluxOR thallium flux | shares compounds with KCNQ2 enhance | HEK293 Kir2.1, FluxOR thallium flux fluorescence | activity over 3SD threshold, % at 10 µM | actives 2% (n = 1,200);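 active = fluorescence ratio rise of at least 3 SD above the vehicle-control mean, seen in both replicates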
KCNQ2 W236L pot – potentiators of retigabine-insensitive KCNQ2 W236L, mechanism study for KCNQ2 potentiator project, cell-based, rat KCNQ2 W236L, CHO, automated patch clamp. shares compounds with KCNQ2 enhance. automated patch clamp current. current increase over 3SD of negative controls (%), hits give high values, % at 25 µM. actives 10% (n = 940). AID 2558, 2010;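 active = current increase at least 3 SD of the untreated controls above them in both duplicate recordings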
Large screens that a line does not name were inactive (follow-up assays come after a bar, where shown). This is a sample that favours compounds with a hit; in the whole collection about 1.6% have one here.

O=c1cc(-c2ccccc2)cc(-c2ccccc2)n1O	KCNQ2 enhance 6.6 | Kir21 conf inh inactive | HEK293 ctr 334% | CHO-K1 Tl ctr inactive | KCNQ1 sel pot 97 | KCNQ2 pot conf 14 | Kir21 spec inactive | KCNQ2 W236L pot inactive
O=C(Nc1cccnc1)c1ccccc1Oc1ccccc1	none (no result: KCNQ2 enhance)
c1ccc(Nc2nnc(-c3cccnc3)s2)cc1	none (no result: KCNQ2 enhance)
CCOc1cccc(NC(=O)C2CC(=O)N(C)C(=Nc3cccc(F)c3)S2)c1 (stereo unspecified)	KCNQ2 enhance 6.47 | Kir21 conf inh inactive | HEK293 ctr inactive | CHO-K1 Tl ctr inactive | KCNQ1 sel pot inactive | KCNQ2 pot conf inactive | Kir21 spec inactive
Cc1cc(C)cc(OCC(=O)OCC(=O)N(C)CC(=O)Nc2ccc(F)cc2)c1	KCNQ2 enhance 8.3 | Kir21 conf inh inactive | HEK293 ctr inactive | CHO-K1 Tl ctr 18 | KCNQ1 sel pot inactive | KCNQ2 pot conf 19 | Kir21 spec inactive | KCNQ2 W236L pot inactive
CCCCn1c(-c2csc(C(C)C)c2)n[nH]c1=S	KCNQ2 enhance 8.1 | CHO-K1 Tl ctr inactive | KCNQ1 sel pot 22 | KCNQ2 pot conf 3.4 | Kir21 spec inactive | KCNQ2 W236L pot 40%
COC(=O)[C@@H](NC(=O)N1CCN(C(=O)C2COc3ccccc3O2)CC1)C(C)C (stereo partly specified)	none (no result: KCNQ2 enhance)
O=S(=O)(Nc1nc(-c2sccc2Cl)cs1)c1cc(Cl)ccc1Cl	KCNQ2 enhance 18.8 | Kir21 conf inh inactive | HEK293 ctr 339.0% | CHO-K1 Tl ctr 17.3 | KCNQ1 sel pot inactive | KCNQ2 pot conf 149.0 | Kir21 spec inactive | KCNQ2 W236L pot inactive
C=CCOc1ccc(CN(C)CC(O)COc2ccc(CCC(C)=O)cc2)cc1 (stereo unspecified)	none
CCc1nnc(NC(=O)c2nc(S(=O)(=O)Cc3ccccc3)ncc2Cl)s1	KCNQ2 enhance 12.1 | Kir21 conf inh inactive | HEK293 ctr inactive | CHO-K1 Tl ctr 97.0 | KCNQ1 sel pot inactive | KCNQ2 pot conf 87.2 | Kir21 spec inactive | KCNQ2 W236L pot 70.4%
O=C(COC(=O)CCC(=O)c1cccs1)NCc1ccc(Cl)cc1	none
CN(C)S(=O)(=O)c1ccc2nnn(O)c2c1	none
O=C(Nc1cccc(-c2cscn2)c1)C1CCN(Cc2ccccn2)CC1	none
NC(=NCCc1c[nH]c2ccccc12)NS(=O)(=O)c1ccc(F)cc1	none
Cc1cccc(NC(=O)N2CCCCCC2)c1	none (no result: KCNQ2 enhance)
COCCN(C(=S)Nc1ccc(Cl)cc1OC)C1CCN(C(C)=O)CC1	none (no result: KCNQ2 enhance)
CCC(C(=O)N1CCN(c2ccccc2OC)CC1)c1ccccc1 (stereo unspecified)	none (no result: KCNQ2 enhance)
CCOC(=O)C1=C[C@]2(CC)CCCN3CCc4c(n1c1ccccc41)[C@@H]32	KCNQ2 enhance 10 | CHO-K1 Tl ctr inactive | KCNQ1 sel pot 61 | KCNQ2 pot conf 39 | Kir21 spec inactive | KCNQ2 W236L pot inactive
CS(=O)(=O)c1ccc2nc(NC(=O)c3cc(-c4ccccc4)nn3-c3ccccc3)sc2c1	none (no result: KCNQ2 enhance)
